A selection: hits, their analogues and other compounds. The true share with any hit is near 7.8%.
Cav32 inh: Cav3.2 calcium influx blockers – cell-based, Fluo-4 calcium fluorescence, FDSS, MLSMR library, primary screen; B-score at 10 µM; Voltage-dependent T-type calcium channel subunit alpha-1H (Homo sapiens), O95180; Cav3.2-expressing cells; active compounds read low; hit rate 4% among 100,000;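 active = single-dose well whose peak fluorescence ratio is a statistical outlier from its plate by either plate-standardised score or position-corrected B-score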
sEH act: soluble epoxide hydrolase activators, primary screen, biochemical, human sEH | Bifunctional epoxide hydrolase 2 (Homo sapiens), P34913 | purified human sEH enzymatic activity, activator screen | activation, % at 2 µM | hit rate 0.04% among 91,000 | AID 717, 2007; in the data active = activation above about 37%
Target sequence (P34913 whole entry, looked up): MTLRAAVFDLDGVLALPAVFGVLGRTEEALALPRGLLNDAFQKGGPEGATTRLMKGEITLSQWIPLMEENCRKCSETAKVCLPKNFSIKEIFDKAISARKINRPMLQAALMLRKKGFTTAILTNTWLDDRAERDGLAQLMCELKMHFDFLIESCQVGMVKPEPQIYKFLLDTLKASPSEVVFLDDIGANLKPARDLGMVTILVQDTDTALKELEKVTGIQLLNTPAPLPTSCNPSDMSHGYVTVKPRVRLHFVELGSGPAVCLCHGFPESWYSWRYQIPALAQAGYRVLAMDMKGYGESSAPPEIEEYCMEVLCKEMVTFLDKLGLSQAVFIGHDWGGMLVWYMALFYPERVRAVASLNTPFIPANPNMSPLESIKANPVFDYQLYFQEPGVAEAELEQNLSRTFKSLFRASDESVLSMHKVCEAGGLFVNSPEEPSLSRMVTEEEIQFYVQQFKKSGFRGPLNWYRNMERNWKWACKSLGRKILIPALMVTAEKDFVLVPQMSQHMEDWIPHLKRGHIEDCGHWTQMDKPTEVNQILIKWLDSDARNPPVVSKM
PostGolgi ctrl: growth inhibition of yeast control strain, primary screen, counter-screen for post-Golgi transport modulator project. efflux-deficient yeast background strain, growth absorbance A615, 16 h. inhibition, % at 10 µM. hit rate 5% among 98,000. AID 738, 2007
sEH inh: soluble epoxide hydrolase inhibitors, primary screen, biochemical, human sEH | Bifunctional epoxide hydrolase 2 (Homo sapiens), P34913 | recombinant human sEH enzymatic activity assay | inhibition, % at 2 µM | hit rate 0.34% among 91,000 | AID 707, 2007; in the data active = inhibition above about 80%
PostGolgi yeast: phenotypic screen on post-Golgi transport, primary screen; post-Golgi transport phenotypic cell assay; inhibition, % at 10 µM; hit rate 0.9% among 98,000;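 note: yeast cells grown in 1536-well plates; yeast grown about 18 h at 30C before absorbance read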
Active calls of the source: *. Cut-off read from the data, not from the text of the source, unless noted: active = inhibition above about 30%; inactive = the rest.

What do the screens show for `COc1cccc(N2CCN(c3c(C#N)c(C(F)(F)F)nn3C)CC2)c1`?
Cav32 inh: -0.15; sEH act: -4; PostGolgi ctrl: 51*; sEH inh: 7; PostGolgi yeast: 1

How did Cn1c(-c2ccc3c(c2)OCO3)cnc1NCc1cccc(Cl)c1 do in these assays?
Cav32 inh: -4.8*; sEH act: -6; PostGolgi ctrl: 13; sEH inh: 4; PostGolgi yeast: -3

Results for O=C1NC[C@H](Cc2ccccc2)N(CC2CCCCC2)C1=O ?
Cav32 inh: 0.48

What do the screens show for `O=C(O)c1cc(-c2ccc(/C=N/Nc3ccc(Cl)cc3)o2)ccc1Cl`?
Cav32 inh: 1.4; sEH act: 8; PostGolgi ctrl: 10; sEH inh: -5; PostGolgi yeast: 63*

How did COc1ccc(-c2cc(C(=O)N3CCN(C(c4ccccc4)c4ccccc4)CC3)no2)cc1 do in these assays?
Cav32 inh: -3.4; sEH act: -10; PostGolgi ctrl: 42*; sEH inh: 8; PostGolgi yeast: 4

Results for O=C(NC(NCC1CCCO1)C(Cl)(Cl)Cl)c1cccc2ccccc12 (centres undefined) ?
Cav32 inh: -5*; sEH act: 32; PostGolgi ctrl: 1; sEH inh: -28; PostGolgi yeast: 27

Results for O=C(Cn1cc2c(n1)CCCC2)N1CCc2ccccc21 ?
Cav32 inh: -0.016; PostGolgi ctrl: 38*; PostGolgi yeast: 5

What do the screens show for `Cn1c(=O)c2cc(S(=O)(=O)N3CCC(c4ccccc4)CC3)ccc2n(C)c1=O`?
Cav32 inh: 2.3; sEH act: 15; PostGolgi ctrl: -6; sEH inh: -14; PostGolgi yeast: 29

Results for Cn1cccc1Cc1nnc(SCC(=O)NCc2ccccc2)n1-c1ccc(F)cc1 ?
Cav32 inh: -0.94; PostGolgi ctrl: -8; PostGolgi yeast: 0

How did Cc1cc2c3c(c1)C1(SCC(=O)N1c1ccc(F)cc1)C(=O)N3C(C)(C)CC2C (centres undefined) do in these assays?
Cav32 inh: -3.4*; sEH act: -10; PostGolgi ctrl: 33*; sEH inh: 11; PostGolgi yeast: 11

How did CCCNc1nc(Nc2ccc(C)cc2)nc(N2CCCC2)n1 do in these assays?
Cav32 inh: -3; sEH act: 12; PostGolgi ctrl: 36*; sEH inh: -9; PostGolgi yeast: -5

What do the screens show for `Cc1nc(-c2ccccc2)sc1-c1nc(-c2cccnc2)ncc1S(=O)(=O)c1ccccc1`?
Cav32 inh: -5*; PostGolgi ctrl: 32*; PostGolgi yeast: 2

Results for COc1cccc(-c2nc(CS(=O)(=O)CC(=O)NCCC(C)C)c(C)o2)c1 ?
Cav32 inh: -3.1; sEH act: 1; PostGolgi ctrl: 10; sEH inh: -1; PostGolgi yeast: 4

How did Cn1c(N)c(C(=O)NCc2ccccc2)sc1=S do in these assays?
Cav32 inh: 0.015; PostGolgi ctrl: 25; PostGolgi yeast: -28

Results for Cc1cc(C)n2nc(-c3sccc3-n3c(C)ccc3C)cc2n1 ?
Cav32 inh: 0.11; sEH act: 0; PostGolgi ctrl: 22; sEH inh: -2; PostGolgi yeast: 3

How did Cc1cccc(-n2c(C)nc3c(cnn3-c3ccc(F)cc3)c2=O)c1 do in these assays?
Cav32 inh: -0.21; sEH act: 22; PostGolgi ctrl: 33*; sEH inh: -22; PostGolgi yeast: -4

What do the screens show for `N/C(=N\OC(=O)c1cccc(F)c1)c1ccccc1`?
sEH act: -2; PostGolgi ctrl: 6; sEH inh: 6; PostGolgi yeast: -2

How did Cc1cc(C)c(C)c(S(=O)(=O)NCc2ccco2)c1C do in these assays?
Cav32 inh: -3; sEH act: 4; PostGolgi ctrl: 34*; sEH inh: -4; PostGolgi yeast: -4

How did CCOC(=O)CSc1ncc(OC)c(Sc2ccc(Cl)cc2)n1 do in these assays?
Cav32 inh: -11*; PostGolgi ctrl: 23; PostGolgi yeast: 24

Results for C#CCn1c(S(=O)(=O)Cc2ccccc2Cl)nc(-c2ccccc2)c1-c1ccccc1 ?
Cav32 inh: -7.2*; sEH act: -4; PostGolgi ctrl: 12; sEH inh: 6; PostGolgi yeast: 15

How did Cc1nc2ccc(NC(=O)N3CCOCC3)cc2s1 do in these assays?
Cav32 inh: -3.2; sEH act: -5; PostGolgi ctrl: 1; sEH inh: 3; PostGolgi yeast: 15

How did O=C(NCc1ccc2c(c1)OCO2)c1cc(-c2ccccc2Cl)on1 do in these assays?
Cav32 inh: -3.2; sEH act: -14; PostGolgi ctrl: 27; sEH inh: 13; PostGolgi yeast: -8

What do the screens show for `Cc1noc(/C=C/N(C)C)c1S(=O)(=O)N1CCC(C(=O)O)CC1`?
Cav32 inh: 0.19; PostGolgi ctrl: 2; PostGolgi yeast: -5

What do the screens show for `O=C(c1cc(-c2ccco2)on1)N1CCN(C(c2ccccc2)c2ccccc2)CC1`?
Cav32 inh: -4.9; PostGolgi ctrl: 12; PostGolgi yeast: -1

Results for CCn1c(SCC(=O)c2ccc(Cl)cc2)nnc1-c1cccs1 ?
Cav32 inh: -0.35; sEH act: 9; PostGolgi ctrl: 18; sEH inh: -11; PostGolgi yeast: 4

Results for COc1ccc(-c2ccnc3nc(N4CCN(c5ccccc5)CC4)nn23)cc1 ?
Cav32 inh: -1.1; sEH act: -6; PostGolgi ctrl: 53*; sEH inh: 5; PostGolgi yeast: -2

How did CCC(=O)N1CCN(c2ccccc2NC(=O)Cc2ccccc2)CC1 do in these assays?
Cav32 inh: -5*; sEH act: -14; PostGolgi ctrl: -2; sEH inh: 12; PostGolgi yeast: 4

How did Clc1ccc(-c2n[nH]c3c2CCC3)cc1Cl do in these assays?
Cav32 inh: -0.93; sEH act: 3; PostGolgi ctrl: 69*; sEH inh: -2; PostGolgi yeast: 101*

What do the screens show for `COc1ccc(Cl)cc1NC(=O)CN(C(=O)c1ccco1)C1CCCCC1`?
sEH act: -6; PostGolgi ctrl: 41*; sEH inh: 7; PostGolgi yeast: -1

Results for CCCNS(=O)(=O)c1ccc(OC)c(Cl)c1Cl ?
Cav32 inh: -0.16; sEH act: -6; PostGolgi ctrl: 4; sEH inh: 8; PostGolgi yeast: 10

What do the screens show for `COc1ccc(CCN2C(=O)C3CC(C)=C(C)CC3C2=O)cc1OC` (centres undefined)?
Cav32 inh: 1.4; sEH act: 9; PostGolgi ctrl: 28; sEH inh: -9; PostGolgi yeast: 3

What do the screens show for `COc1ccc([C@@H]2C[C@H](c3ccccc3)Oc3cc(C)cc(C)c32)cc1`?
Cav32 inh: -0.65
